# In PubChem BioAssay (NCI):
# About 83,000 compounds went through this panel and 20% of them were active in at least one assay; those are over-represented in the sample as a whole.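 Method: cells in 96-well plates; compound added at one concentration; 48 h incubation; percent growth measured; values under 10 scored active.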 Unmarked numbers belong to inactive results. The source made the active and inactive calls.
# Legend:
# Test in all cases: NCI-60 one-dose screen, 48 h (100 = growth as untreated, 0 = no growth, -100 = all killed)
# Conditions in all cases: 10 µM unless noted
# SK-MEL-2 melanoma = system: SK-MEL-2 melanoma
# EKVX NSCLC = system: EKVX NSCLC
# SN12C renal = system: SN12C renal
# UO-31 renal = system: UO-31 renal
# TK-10 renal = system: TK-10 renal
# ACHN renal = system: ACHN renal
# CAKI-1 renal = system: CAKI-1 renal
# A498 renal = system: A498 renal
# CCRF-CEM leukemia = system: CCRF-CEM leukemia
# MOLT-4 leukemia = system: MOLT-4 leukemia
SMILES,growth (SK-MEL-2 melanoma),growth (EKVX NSCLC),growth (SN12C renal),growth (UO-31 renal),growth (TK-10 renal),growth (ACHN renal),growth (CAKI-1 renal),growth (A498 renal),growth (CCRF-CEM leukemia),growth (MOLT-4 leukemia)
O=CN1N=C(c2cccc(Nc3ccnc4cc(Cl)ccc34)c2)CC1c1ccccc1 (stereo not given),1.53% (active),34.3%,30.9%,10.6%,32.2%,30.3%,11.8%,5.63% (active),8.4% (active),10%
O=C(CSc1nc2sc3c(c2c(=O)n1-c1ccccc1)CCCCC3)N/N=C/c1cccc([N+](=O)[O-])c1,90.2%,70.3%,66.8%,75.7%,96.2%,80.6%,60%,83.7%,76.6%,70.5%
C=CCN=c1sc2c(n1NC(=O)c1cc3ccc1CCc1ccc(cc1)CC3)C(=O)c1ccccc1C2=O,-17.3% (active),-20.2% (active),-96.6% (active),-35.2% (active),58.3%,-95.3% (active),20.3%,56%,-3.65% (active),-15.5% (active)
Ic1ccc(OCCCCn2ccnc2)cc1,80.7%,62.1%,76.6%,63.8%,45.3%,59.4%,70%,36.2%,55.1%,82.2%
CC1CCN(CCOc2ccc(CNc3ccc4nc(CCC5CCCCC5)[nH]c4c3)cc2)CC1,-49.9% (active),65%,57.9%,-31.9% (active),73.1%,54.7%,-4.81% (active),2.94% (active),11.8%,11.2%
COc1c(B(O)O)cccc1-c1cc(C)c2c(ccc3[nH]ncc32)n1,116%,65.8%,60.5%,21.6%,29.2%,55.7%,-17.9% (active),8.91% (active),63.3%,64.2%
Cc1ccc(/C=C2\COc3ccc(O)cc3C2=O)cc1,117%,97.8%,79.9%,58.9%,102%,94%,80.8%,109%,2.21% (active),40.6%
C#COc1cccc(Nc2c(C#N)cnc3ncc(NC(=O)CCl)cc23)c1,12.4% [6.25 µM],52% [6.25 µM],17.3% [6.25 µM],41.1% [6.25 µM],26.8% [6.25 µM],32.4% [6.25 µM],36.1% [6.25 µM],56.7% [6.25 µM],-25.3% [6.25 µM] (active),-2.02% [6.25 µM] (active)
Nc1n[nH]c2cccc(C#Cc3cccc(C(=O)Nc4cc(C(F)(F)F)cc(C(F)(F)F)c4)c3)c12,72.2%,92%,61.1%,42.5%,109%,76.3%,96.2%,89.3%,12.1%,35.4%
COc1ccc(Nc2ncc(Br)c(NCCCNC(=O)C3CCCC3)n2)cc1,63.6%,47.3%,22%,-30.8% (active),23.3%,19.8%,9.48% (active),54.6%,27.1%,19.5%
COc1ccc(-c2nc3c(ncc4ccc(=O)[nH]c43)s2)cc1,106%,63.8%,78.2%,72.1%,73.8%,59.9%,67.6%,42.3%,72.6%,31.8%
C#CCOc1ccc2ncnc(Nc3ccc(NC(=O)C=C)cc3)c2c1,-0.222% (active),2.42% (active),1.14% (active),-26.4% (active),-62.7% (active),-96.6% (active),24.3%,74.1%,-39.5% (active),-34.7% (active)
O=C1c2ccc3c4c5ccc(c24)C(=O)N1CCCOCCCCOCCCNCc1ccc(cc1)CNCCCOCCCCOCCCN(C3=O)C5=O,-35.8% (active),-63.1% (active),-82.9% (active),64.7%,21.6%,-65.7% (active),-1.05% (active),93.7%,-0.763% (active),-12.3% (active)
